# Compound activity as filed in PubChem.
# MITF inh – inhibitors of human MITF; inhibition, % at 2.6 µM; AlphaScreen MITF homodimerization, bead proximity signal; 650,000 compounds, 0.91% hits; in the data active means inhibition above about 50%
# FBW7 activator – activators of human E3 ligase FBW7 | Q969H0 | AlphaScreen FBW7–phospho-cyclin E peptide binding, activator screen | normalized activity (activation), % at 26.1 µM | 650,000 compounds, 0.13% hits | AID 1259310; in the data active means normalized activity above about 1.9%;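 further: purified mutant Fbw7 with reduced substrate affinity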
# TEAD-YAP inh – TEAD-YAP interaction inhibition; inhibition, % at 9.12 µM; AID 1259422; 640,000 compounds, 1.4% hits; HEK-TIYL cells, TEAD-Gal4/YAP UAS-luciferase luminescence; in the data active means inhibition above about 32%
# GPR151 activ – human GPR151 activation; PathHunter beta-arrestin GPR151 cells, luminescence; activation, % at 11.2 µM; Q8TDV0; AID 1508602; 650,000 compounds, 1% hits; in the data active means activation above about 4.9%
# GPR151 conf act – confirmation of human GPR151 activators | GPR151 PathHunter beta-arrestin cells, luminescence, 90 min; % of EA-reagent control over plate median | shares compounds with GPR151 activ | 6,700 tested, under 10 active | activation, % at 11.2 µM;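 active means mean percent activation across replicates above the confirmation screen cutoff of 4.91%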
# GPR119 counter – GPR119 activation, counter-screen for GPR151 activators. shares compounds with GPR151 activ. GPR119 PathHunter beta-arrestin cells, luminescence, 90 min; 0 = compound-well median, 100 = enzyme-acceptor control. activation, % at 11.2 µM. 6,700 compounds, 0.3% hits. AID 1508611;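 active means mean percent activation in the counterscreen above 29.09%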;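 further: counterscreen on off-target GPR119 to flag nonselective hits from the GPR151 activator screen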
# Target sequence (Q8TDV5 whole entry, looked up): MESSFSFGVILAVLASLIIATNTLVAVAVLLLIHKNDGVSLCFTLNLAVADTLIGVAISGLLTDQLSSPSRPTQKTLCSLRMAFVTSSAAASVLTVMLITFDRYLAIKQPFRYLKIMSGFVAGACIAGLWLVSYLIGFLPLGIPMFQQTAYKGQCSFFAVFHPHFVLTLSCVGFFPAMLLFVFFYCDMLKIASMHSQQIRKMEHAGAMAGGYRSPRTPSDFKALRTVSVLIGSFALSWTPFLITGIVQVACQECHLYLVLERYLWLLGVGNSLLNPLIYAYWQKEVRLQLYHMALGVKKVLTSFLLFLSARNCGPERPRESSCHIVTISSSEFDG
# A number is an active result; . = inactive; / = not tested or not shown. An excerpt weighted towards active compounds, which were near 3.5% of everything screened.
SMILES,MITF inh,FBW7 activator,TEAD-YAP inh,GPR151 activ,GPR151 conf act,GPR119 counter
Cc1cc(N2C(=O)CSC23C(=O)Nc2ccccc23)ccc1Br (configuration not stated),.,.,.,.,/,/
CN1C/C(=C/c2ccco2)C(=O)/C(=C/c2ccco2)C1,.,.,.,.,/,/
O=C(Cc1ccc(NS(=O)(=O)c2ccc3c(c2)CCCC3)cc1)N1CCOCC1,.,.,.,.,/,/
O=C1CSC(c2ccc(Cl)cc2Cl)N1c1ccc2ccccc2c1 (configuration not stated),.,.,.,.,/,/
COc1ccc(C(=O)Nn2c(C3CC3)nc3ccccc3c2=O)c(OC)c1,.,.,.,.,/,/
COc1cc(C2C(C(=O)OC(C)(C)C)=C(C)NC3=C2C(=O)CC(C)(C)C3)ccc1O (configuration not stated),.,.,.,5.4,.,.
COc1cc(NC(=O)c2cnc(-c3csc4ccccc34)s2)cc(OC)c1OC,.,.,.,5.1,.,.
CCOC(=O)N1CCN(S(=O)(=O)c2ccc(C(=O)Nc3sc4c(c3C#N)CCCCC4)cc2)CC1,.,.,.,.,/,/
O=c1nc(SCc2ccc(Cl)cc2)c2c(n1CCO)CCC2,.,.,.,.,/,/
Cc1cnc(-c2c(C)nn(C)c2C)nc1NCCc1ccc(O)cc1,.,.,.,5.7,.,.
COc1cc(NC(=O)C2CCCCC2)c2ncccc2c1,.,.,.,5.3,.,.
COCCNC(=O)CCCCCn1c(=S)[nH]c2ccc(Br)cc2c1=O,.,.,.,.,/,/
CN(C)CCN1C(=O)C(CC(=O)Nc2cccc([N+](=O)[O-])c2)SC1=Nc1ccccc1 (configuration not stated),.,.,.,5.2,.,.
COc1cc([N+](=O)[O-])cc(/C=C2/C(=O)NC(=O)N(c3cccc(C)c3)C2=O)c1O,.,.,.,5.3,.,.
O=[N+]([O-])c1ccc(N2CCN(S(=O)(=O)c3ccccc3)CC2)cc1NCCOc1ccc(Cl)cc1,.,.,.,.,/,/
O=C(NC1CC1)C1CCN(C(=O)Nc2ccccc2)CC1,.,.,.,.,/,/
CCOc1ccc(/C=C2\SC(=S)N(C(CC)C(=O)O)C2=O)cc1 (configuration not stated),.,.,.,6.0,.,.
O=C(Nc1nc(-c2ccccc2)c(C(=O)c2ccccc2)s1)c1cc(Cl)ccc1[N+](=O)[O-],.,.,.,.,/,/
CCOc1ccc2ccccc2c1C(=O)NCc1ccccn1,.,.,.,21.1,.,.
Cc1ccc(C)c(N(CC(=O)NC(C(C)C)C(C)C)S(C)(=O)=O)c1,.,.,.,5.9,.,.
O=C(Nc1c2c(nn1-c1ccc(Cl)cc1)CSC2)c1ccccc1I,.,.,.,.,/,/
CC(C)CNC(=O)NC(=O)COC(=O)c1ccccc1N=Nc1ccc(O)cc1,.,.,.,5.9,.,.
COc1ccccc1N1CCN(c2ncc(C(=O)N3CCCC3)c3ccccc23)CC1,.,.,.,.,/,/
CC(C)(C)c1ccc2c(c1)N(CC(=O)NC1CCCCCC1)C(=O)CO2,.,.,.,5.5,.,.
Oc1c(C(Nc2nccs2)c2ccco2)ccc2cccnc12 (configuration not stated),.,.,.,.,/,/
SMILES,MITF inh,FBW7 activator,TEAD-YAP inh,GPR151 activ,GPR151 conf act,GPR119 counter
CCCCCC(=O)Nc1ccc(S(=O)(=O)Nc2nccc(C)n2)cc1,.,.,.,5.5,.,.
O=C(C1=C(O)C(=O)N(c2nccs2)C1c1cccs1)c1cccs1 (configuration not stated),.,.,.,.,/,/
CCCCCCCC/C=C\CCCCCC(=O)O,.,/,/,8.7,.,.
Cc1ccc(-n2c(SCc3cccc([N+](=O)[O-])c3)nc3[nH]ncc3c2=O)cc1Cl,.,.,.,4.9,.,.
COc1cccc(CC(=O)N2CCC3(CC2)OCc2ccccc2O3)c1OC,.,.,.,.,/,/
O=C(Nc1cccc(-c2ccc(F)cc2)c1)C1CCCN(C(=O)c2cscn2)C1 (configuration not stated),.,.,.,16.7,.,.
O=C(Nc1ccc2ccccc2c1)c1ccc(Cl)cc1,.,.,.,5.2,.,.
Cc1ccc(N2CC(C(=O)N3CCCCCC3)CC2=O)cc1 (configuration not stated),.,.,.,4.9,.,.
COc1ccc(-c2nnc3ccc(SCc4ccc(F)cc4)nn23)cc1OC,.,.,.,.,/,/
CC(C)(O)[C@@H]1CCC[N+]2(C)CCCCC12 (some centres not stated),.,.,.,.,/,/
N#Cc1ccc(/C=N/NC(=S)NCc2ccccc2)cc1,.,.,.,.,/,/
COc1ccc(OC)c(NC(=O)COc2ccc(Br)cc2C(C)(C)C)c1,.,.,.,5.9,.,.
Cc1nc2scc(-c3ccco3)c2c(=O)n1N,.,.,.,.,/,/
COc1ccc(-c2nc(CNS(=O)(=O)c3ccc(OC)c(OC)c3)cs2)cc1,.,.,.,.,/,/
CCCOC(=O)c1ccc(OCC(O)CN(CCO)CCO)cc1 (configuration not stated),.,.,.,5.1,.,.
CCOC(=O)CNS(=O)(=O)Cc1ccccc1,.,.,.,6.8,.,.
CC(=O)Nc1ccc(NC(=O)COC(=O)c2ccc3c(c2)nc(C)n3-c2ccccc2)cc1,.,.,.,11,.,.
C=CCNC(=O)CN(c1ccccc1F)S(=O)(=O)c1ccc(C)cc1,.,.,.,6.6,.,.
COCCCNC(=O)c1cc2c(=O)n3cc(C)ccc3nc2n(CCc2ccccc2)c1=N,.,.,.,.,/,/
COc1cc(NC(=O)CN(C)S(=O)(=O)c2ccc3ccccc3c2)c(OC)cc1Cl,.,.,.,5.8,.,.
O=C(CCc1nnc(-c2ccsc2)o1)N1CCc2sccc2C1,.,.,.,5.4,.,.
COc1ccc(N2C(=O)NC(NC(=O)c3ccc(F)cc3)(C(F)(F)F)C2=O)cc1 (configuration not stated),.,.,.,.,/,/
O=C1NC(=S)S/C1=C\c1cc(O)ccc1Br,.,.,.,.,/,/
O=C(N/N=C\C(Br)=C\c1ccccc1)c1ccccn1,.,.,.,.,/,/
c1cc(CNc2nc3nonc3nc2NC2CC2)c2cc[nH]c2c1,.,.,.,5.5,.,.
COc1ccc(C2=CC(c3ccc(C)cc3)n3ncnc3N2)cc1OC (configuration not stated),.,.,.,.,/,/
CCOc1cccc2sc(NC(=O)C3=COCCO3)nc12,.,.,.,6.6,.,.
CCOC(=O)Cc1c(C)nc2c(-c3ccccc3)c[nH]n2c1=O,.,.,.,7.5,.,.
